According to publication PMC7862700, “An all-to-all approach to the identification of sequence-specific readers for epigenetic DNA modifications on cytosine”:

Legend:
Assay in all cases: DAPPL (digital affinity profiling via proximity ligation, sequencing); 10 mM Tris-HCl pH 7.5, 50 mM NaCl, 1 mM DTT, 4% glycerol, room temperature, 30 min; GST-TFs on glutathione beads, 16-mer random dsDNA library, 0.1% formaldehyde crosslink after washing; high values mean tight binding
Conditions in all cases: protein: recombinant; tags: N-terminal GST; dsDNA, one strand shown
FLI1 = target: T1, FLI1 (Homo sapiens, UniProt Q01543 1-452)
T1 sequence: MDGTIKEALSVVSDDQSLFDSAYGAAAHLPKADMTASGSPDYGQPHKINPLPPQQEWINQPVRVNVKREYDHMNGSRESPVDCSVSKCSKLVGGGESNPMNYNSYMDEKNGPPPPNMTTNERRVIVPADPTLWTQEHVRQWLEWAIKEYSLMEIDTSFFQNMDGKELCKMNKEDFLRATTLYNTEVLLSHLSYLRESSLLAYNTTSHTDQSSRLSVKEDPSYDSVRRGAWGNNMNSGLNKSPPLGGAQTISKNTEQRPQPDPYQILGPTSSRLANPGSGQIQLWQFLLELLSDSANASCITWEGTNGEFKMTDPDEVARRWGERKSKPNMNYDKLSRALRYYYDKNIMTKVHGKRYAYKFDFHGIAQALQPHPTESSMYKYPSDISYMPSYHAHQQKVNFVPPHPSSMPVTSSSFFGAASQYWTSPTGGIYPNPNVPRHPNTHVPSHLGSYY
Outline: (§1)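 Binding signal is each hexamer's read frequency for a factor divided by its frequency in the tag-only sample. The factors were GST-fused human transcription factors from yeast, captured on glutathione beads, DNA-barcoded and pooled with that sample. Pools were incubated with 200 nmole of a random double-stranded 16-mer DNA library in Tris/NaCl/DTT/glycerol buffer at room temperature for 30 min, then washed, crosslinked with 0.1% formaldehyde, proximity-ligated with BsaI/T4 ligase (1 h, 37 °C), PCR-amplified and sequenced on an Illumina NextSeq500.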

ELK1 = target: T2, ELK1 (Homo sapiens, UniProt P19419 1-428)
T2 sequence: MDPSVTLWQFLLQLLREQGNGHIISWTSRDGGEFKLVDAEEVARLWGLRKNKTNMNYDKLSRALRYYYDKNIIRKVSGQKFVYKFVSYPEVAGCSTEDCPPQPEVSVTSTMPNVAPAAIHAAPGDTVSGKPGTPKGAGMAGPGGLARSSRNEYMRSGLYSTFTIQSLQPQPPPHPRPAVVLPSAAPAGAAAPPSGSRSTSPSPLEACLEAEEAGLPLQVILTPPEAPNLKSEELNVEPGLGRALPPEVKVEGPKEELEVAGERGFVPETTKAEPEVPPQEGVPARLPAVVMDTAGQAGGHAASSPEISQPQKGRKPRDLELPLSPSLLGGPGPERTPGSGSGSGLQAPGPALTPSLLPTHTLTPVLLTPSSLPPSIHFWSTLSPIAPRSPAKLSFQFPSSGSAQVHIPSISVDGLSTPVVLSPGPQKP
Outline: as §1

GABPA = target: T3, GABPA (Homo sapiens, UniProt Q06546 1-454)
T3 sequence: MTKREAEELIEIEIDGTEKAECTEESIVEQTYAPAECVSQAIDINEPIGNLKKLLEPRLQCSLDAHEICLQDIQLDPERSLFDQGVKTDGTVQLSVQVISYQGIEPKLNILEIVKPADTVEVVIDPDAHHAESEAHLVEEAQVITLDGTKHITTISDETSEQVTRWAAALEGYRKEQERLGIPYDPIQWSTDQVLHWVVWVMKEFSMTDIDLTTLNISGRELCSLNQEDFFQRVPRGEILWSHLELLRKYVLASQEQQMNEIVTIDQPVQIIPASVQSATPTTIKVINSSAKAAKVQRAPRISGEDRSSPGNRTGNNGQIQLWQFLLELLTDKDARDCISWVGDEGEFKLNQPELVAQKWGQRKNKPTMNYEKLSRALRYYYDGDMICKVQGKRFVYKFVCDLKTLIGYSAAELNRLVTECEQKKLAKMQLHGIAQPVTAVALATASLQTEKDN
Outline: as §1

ERG = target: T4, ERG (Homo sapiens, UniProt P11308 1-479)
T4 sequence: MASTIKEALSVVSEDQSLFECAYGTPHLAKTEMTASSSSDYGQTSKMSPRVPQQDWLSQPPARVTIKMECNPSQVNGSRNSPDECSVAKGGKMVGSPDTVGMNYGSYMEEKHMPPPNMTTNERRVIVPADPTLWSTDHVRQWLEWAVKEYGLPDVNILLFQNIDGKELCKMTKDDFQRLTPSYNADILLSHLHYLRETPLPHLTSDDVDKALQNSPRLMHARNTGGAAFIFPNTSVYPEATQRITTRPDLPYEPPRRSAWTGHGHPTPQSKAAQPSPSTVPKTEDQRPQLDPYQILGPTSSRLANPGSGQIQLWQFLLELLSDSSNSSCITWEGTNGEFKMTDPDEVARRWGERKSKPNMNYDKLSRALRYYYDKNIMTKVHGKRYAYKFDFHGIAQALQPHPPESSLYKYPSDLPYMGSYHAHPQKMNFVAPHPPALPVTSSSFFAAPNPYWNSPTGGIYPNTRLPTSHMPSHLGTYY
Outline: as §1

ELF1 = ELF1 (Homo sapiens, UniProt P32519 1-619)
ELF1, sequence (P32519 whole entry): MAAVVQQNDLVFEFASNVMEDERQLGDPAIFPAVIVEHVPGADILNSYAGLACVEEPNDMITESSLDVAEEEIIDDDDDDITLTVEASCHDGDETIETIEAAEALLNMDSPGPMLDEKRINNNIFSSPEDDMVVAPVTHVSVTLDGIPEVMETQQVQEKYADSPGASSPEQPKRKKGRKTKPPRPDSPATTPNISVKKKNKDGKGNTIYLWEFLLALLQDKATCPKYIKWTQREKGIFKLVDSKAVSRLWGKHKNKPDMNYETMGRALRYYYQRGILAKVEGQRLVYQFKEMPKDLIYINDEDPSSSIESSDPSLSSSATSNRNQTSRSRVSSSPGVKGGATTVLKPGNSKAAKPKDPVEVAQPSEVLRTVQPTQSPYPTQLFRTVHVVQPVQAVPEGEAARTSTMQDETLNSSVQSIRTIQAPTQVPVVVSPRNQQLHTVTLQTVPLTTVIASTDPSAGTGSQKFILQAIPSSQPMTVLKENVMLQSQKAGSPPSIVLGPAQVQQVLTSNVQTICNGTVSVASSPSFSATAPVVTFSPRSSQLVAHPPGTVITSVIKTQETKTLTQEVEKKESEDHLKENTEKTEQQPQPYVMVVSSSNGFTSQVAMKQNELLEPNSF
Outline: as §1

EHF = target: T5, EHF (Homo sapiens, UniProt Q9NZC4 1-300)
T5 sequence: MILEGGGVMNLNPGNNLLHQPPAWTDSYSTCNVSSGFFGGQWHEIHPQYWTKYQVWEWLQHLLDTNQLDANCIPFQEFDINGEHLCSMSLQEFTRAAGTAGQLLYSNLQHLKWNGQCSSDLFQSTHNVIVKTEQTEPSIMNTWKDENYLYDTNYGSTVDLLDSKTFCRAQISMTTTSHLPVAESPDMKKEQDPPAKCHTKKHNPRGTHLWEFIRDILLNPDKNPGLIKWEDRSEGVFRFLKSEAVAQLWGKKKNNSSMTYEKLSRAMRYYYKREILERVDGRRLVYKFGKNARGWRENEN
Outline: as §1

SPI1 = SPI1 (Homo sapiens, UniProt P17947 1-270)
Outline: as §1

SPIB = SPIB (Homo sapiens, UniProt Q01892 1-262)
SPIB, sequence (Q01892 whole entry): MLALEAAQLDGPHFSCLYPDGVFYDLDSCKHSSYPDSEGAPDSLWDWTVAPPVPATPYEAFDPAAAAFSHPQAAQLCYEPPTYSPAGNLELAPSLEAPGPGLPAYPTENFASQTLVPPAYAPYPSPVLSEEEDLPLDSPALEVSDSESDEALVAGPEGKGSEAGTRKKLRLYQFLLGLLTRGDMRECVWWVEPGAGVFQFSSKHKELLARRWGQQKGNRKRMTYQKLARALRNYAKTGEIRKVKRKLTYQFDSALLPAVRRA
Outline: as §1

ELK3 = target: T6, ELK3 (Homo sapiens, UniProt P41970 1-407)
T6 sequence: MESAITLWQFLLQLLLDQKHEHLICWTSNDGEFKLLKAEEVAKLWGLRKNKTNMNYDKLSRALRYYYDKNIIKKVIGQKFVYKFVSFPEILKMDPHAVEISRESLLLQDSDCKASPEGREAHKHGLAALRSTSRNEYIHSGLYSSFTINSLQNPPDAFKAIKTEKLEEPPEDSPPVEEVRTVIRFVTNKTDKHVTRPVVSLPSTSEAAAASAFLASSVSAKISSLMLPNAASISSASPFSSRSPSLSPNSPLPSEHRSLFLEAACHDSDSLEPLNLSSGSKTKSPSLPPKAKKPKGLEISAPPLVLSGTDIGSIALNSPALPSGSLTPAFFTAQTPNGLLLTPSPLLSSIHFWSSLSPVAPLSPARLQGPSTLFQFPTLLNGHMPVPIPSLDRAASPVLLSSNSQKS
Outline: as §1

Question: How did the binding signal (FLI1) turn out when TGCGCT was run?
Answer: 1.27 fold enrichment (6-mer frequency, TF over GST control)

Question: And the binding signal (ELK1)?
Answer: 1.3 fold enrichment (6-mer frequency, TF over GST control)

Question: And the binding signal (GABPA)?
Answer: 1.13 fold enrichment (6-mer frequency, TF over GST control)

Question: And the binding signal (ERG)?
Answer: 1.25 fold enrichment (6-mer frequency, TF over GST control)

Question: And the binding signal (ELF1)?
Answer: 1.19 fold enrichment (6-mer frequency, TF over GST control)

Question: What about the binding signal (EHF) of the same sequence?
Answer: 1.25 fold enrichment (6-mer frequency, TF over GST control)

Question: What about the binding signal (SPI1) of the same sequence?
Answer: 1.11 fold enrichment (6-mer frequency, TF over GST control)

Question: And the binding signal (SPIB)?
Answer: 1.31 fold enrichment (6-mer frequency, TF over GST control)

Question: And the binding signal (ELK3)?
Answer: 1.25 fold enrichment (6-mer frequency, TF over GST control)

Question: Which results are given for AATGCC?
Answer: binding signal (FLI1): 1.06 fold enrichment (6-mer frequency, TF over GST control); binding signal (ELK1): 1.19 fold enrichment (6-mer frequency, TF over GST control); binding signal (GABPA): 1.17 fold enrichment (6-mer frequency, TF over GST control); binding signal (ERG): 1.18 fold enrichment (6-mer frequency, TF over GST control); binding signal (ELF1): 1.13 fold enrichment (6-mer frequency, TF over GST control); binding signal (EHF): 1.18 fold enrichment (6-mer frequency, TF over GST control); binding signal (SPI1): 1.06 fold enrichment (6-mer frequency, TF over GST control); binding signal (SPIB): 1.17 fold enrichment (6-mer frequency, TF over GST control); binding signal (ELK3): 1.08 fold enrichment (6-mer frequency, TF over GST control)

Question: How did the binding signal (FLI1) turn out when ATTCTG was run?
Answer: 1.35 fold enrichment (6-mer frequency, TF over GST control)

Question: And the binding signal (ELK1)?
Answer: 1.23 fold enrichment (6-mer frequency, TF over GST control)

Question: And the binding signal (GABPA)?
Answer: 1.33 fold enrichment (6-mer frequency, TF over GST control)

Question: And the binding signal (ERG)?
Answer: 1.21 fold enrichment (6-mer frequency, TF over GST control)

Question: And the binding signal (ELF1)?
Answer: 1.26 fold enrichment (6-mer frequency, TF over GST control)

Question: What about the binding signal (EHF) of the same sequence?
Answer: 1.34 fold enrichment (6-mer frequency, TF over GST control)

Question: And the binding signal (SPI1)?
Answer: 1.27 fold enrichment (6-mer frequency, TF over GST control)

Question: What about the binding signal (SPIB) of the same sequence?
Answer: 1.15 fold enrichment (6-mer frequency, TF over GST control)

Question: What about the binding signal (ELK3) of the same sequence?
Answer: 1.37 fold enrichment (6-mer frequency, TF over GST control)
